Experimental findings from PubChem BioAssay (EPA / NIEHS) are described below.

“And” between values parts separate entries of the source, which are not always exact repeats. Equal entries are not always repeated. Where a structure was tested more than once in an assay, its records may differ in their call. The source made the active and inactive calls. How the source made its calls: active means hit-call score of the fitted dose curve at least 0.9, where 1 is the maximum; inactive means score below 0.9.

By AC50 is commonly meant the concentration at which the activity in the assay is half-maximal.

Read-out in this experiment: DNA damage-inducible transcript 3 (DDIT3), DDIT3 (gene 1649)
In words: LTEA_HepaRG_DDIT3: Life Technologies and Expression Analysis (LTEA) Assay for DNA damage-inducible transcript 3 (DDIT3) using HepaRG (AID 2283488). The settings on record: mRNA level, 48 h; actives raise or lower the signal. The protocol: LTEA_HepaRG is a cell based, multiplexed-readout assay that uses HepaRG, a human liver cell line, with measurements taken at 48 hours after chemical dosing on a 96-well plate.LTEA_HepaRG_DDIT3 is one of 102 assay component(s) measured in the LTEA HepaRG cell culture assay. It is a marker of Oxidative Stress.Data from the assay component LTEA_HepaRG_DDIT3 was analyzed into 1 endpoint. This assay endpoint, LTEA_HepaRG_DDIT3, was analyzed with bidirectional fitting relative to DMSO as the negative control and baseline of activity. Using a type of inducible reporter, measures of mRNA induction for gain or loss-of-signal activity can be used to understand regulation of transcription factor activity. To generalize the intended target to other relatable targets, this assay endpoint is annotated to the dna binding intended target family, where the subfamily is basic leucine zipper.
A total of 1060 chemcials from the ToxCast library were tested in eight-point concentration-response experiments. Cell culture and cytotoxicity assays were conducted at Thermo Fisher Scientific's Custom Services facility (Madison, WI). A single lot of human HepaRG cells (Thermo Fisher Scientific, Frederick, MD) was used for the cell culture experiments. 96-well format collagen type I coated plates of human HepaRG cells were prepared using established methods. Briefly, cryopreserved HepaRG cells were thawed, plated at a density of approximately 100,000 cells/well in HepaRG Thaw, Plate, and General Purpose media (HPRG770, Thermo Fisher Scientific), and incubated for 48 hours. 0.5% DMSO was selected as vehicle control to balance the requisite need of DMSO in HepaRG cultures to maintain differentiation (for example, baseline metabolism, proportions of hepatocytes vs. cholangiocytes), while enabling further hepatic receptor pathway activation (for example, PXR and CAR) in response to chemical exposure. 48 hours after plating, the culture medium was replaced with HepaRG Serum-Free Incudtion Media. Cells were exposed to each test chemical in duplicate and maintained in CO2 incubators for another 48 hours. Chemical plates were thawed to room temperature and 200x concentrations of treatment groups were prepared. 8-point conentration-reponse curves were made with the highest exposure at 100 uM, followed by half-log dilutions, all in 0.5% DMSO. Each test plate contained variouse controls, induction positive controls (1mM phenobarbital), cytotoxicity positive controls ([…] aflatoxin B1), vehicle controls (0.5% DMSO), and total lysis controls (0.5% DMSO). Cell morphology images were taken using an Essen IncuCyte FLR automated microscope, with six 96-well plates imaged in about 24 minutes. Images were captured and exported and JPEG files. Spent culture media was transfered to black-well plates for the LDH assay, and remaining media was sorted at -80 C for later use. Cells were treated with RLT buffer and frozen until shipped for gene expression analysis. Total RNA was isolated from the cell suspension in 75 uL of Buffer RLT (Qiagen, Germantown, MD 20874) by Quintiles/Expression Analysis (Durham, NC) using a custom isolation procedure. Total RNA from each plate well was transferred to a preamplification plate. Fluidigm's 96.96 Dynamic ArrayTM (Fluidigm, Amsterdam, the Netherlands) technology was used for gene expression analyses by quantitative reverse transcription polymerase chain reaction (qRT-PCR, performed by Quintiles/Expression Analysis, Durham, NC)89. Standard TaqManTM Assays (Applied Biosystems/ThermoFisher Scientific, Foster City, CA) were used to assess the expression of 93 genes selected based on their selectivity and sensitivity to important hepatic receptors known to be modulated by environmental chemicals; importance in human hepatocyte functionality; and hepatotoxicity. […]
`CCCN(CCC)c1c([N+](=O)[O-])cc(S(N)(=O)=O)cc1[N+](=O)[O-]`: the call was inactive; the concentration at half-maximal activity (AC50) is 93.7 µM (active) and 67.7 µM (active).

As for `C=CC1(C)OC(=O)N(c2cc(Cl)cc(Cl)c2)C1=O` (stereo not given), the compound was called inactive.

As to `Oc1ccccc1-c1ccccc1`, the compound was called inactive.

With `CCCCC(CC)COC(=O)c1ccccc1C(=O)OCC(CC)CCCC` (stereo not given), the compound was called inactive.

Regarding `COC(=O)C(C)Oc1ccc(Oc2ccc(Cl)cc2Cl)cc1` (stereo not given), the call was inactive.

For the compound `Fc1ccc(Oc2ccnc3cc(Cl)cc(Cl)c23)cc1`, the AC50 is 65.1 µM (active).

Take `C=CCC1=C(C)[C@@H](OC(=O)[C@@H]2[C@@H](C=C(C)C)C2(C)C)CC1=O`: the outcome was inactive.

In the case of `COC(=O)C=C(C)OP(=O)(OC)OC`, the compound was classed as inactive.

For the compound `CC1COC(Cn2cncn2)(c2ccc(Oc3ccc(Cl)cc3)cc2Cl)O1` (stereo not given), the AC50 was 12 µM (active).

As to `Cc1ccc(-c2c(Cl)nc(C#N)n2S(=O)(=O)N(C)C)cc1`, the concentration at half-maximal activity (AC50) is 21.7 µM (active).

As for `CCOC(=O)CC(SP(=S)(OC)OC)C(=O)OCC` (stereo not given), the result was inactive.

In the case of `CO/C=C(/C(=O)OC)c1ccccc1Oc1cc(Oc2ccccc2C#N)ncn1`, the AC50 is 77.9 µM (active) and 94.2 µM (active) and 77.2 µM (active).

Consider `N#Cc1cc(Br)c(O)c(Br)c1`, for which the AC50 was 68.3 µM (active).

With `CCCCNC(=O)n1c(NC(=O)OC)nc2ccccc21`, the outcome was inactive.

In the case of `CCCC1COC(Cn2cncn2)(c2ccc(Cl)cc2Cl)O1` (stereo not given), the AC50 was 30.7 µM (active).

For the compound `COP(=S)(OC)Oc1nc(Cl)c(Cl)cc1Cl`, the compound was called inactive.

On to `CNC(=O)ON=CC(C)(C)SC`, for which the call was inactive.

Take `CON(C)C(=O)Nc1ccc(Cl)c(Cl)c1`: the outcome was inactive.

On to `COP(N)(=O)SC` (stereo not given), for which the result was inactive.

As for `CCOP(=S)(OCC)SCn1c(=O)oc2cc(Cl)ccc21`, the compound was called inactive.

With `CC(C)C1(C)N=C(c2nc3ccccc3cc2C(=O)O)NC1=O` (stereo not given), the compound was classed as inactive.

Turning to `CCOc1cc(Oc2ccc(C(F)(F)F)cc2Cl)ccc1[N+](=O)[O-]`, the AC50 is 78 µM (active).

On to `Cc1cc(Cl)ccc1OCC(=O)O`, for which the compound was classed as inactive.

For the compound `O=C(O)c1nc(Cl)ccc1Cl`, the outcome was inactive.

As to `COc1nc(NC(C)C)nc(NC(C)C)n1`, the call was inactive.

As for `COc1cnc(OC)n2nc(NS(=O)(=O)c3c(OCC(F)F)cccc3C(F)(F)F)nc12`, the compound was classed as inactive.

As for `O=C(Nc1ccccc1)Nc1ccnc(Cl)c1`, the result was inactive.

On to `Cc1c(F)c(F)c(COC(=O)C2C(/C=C(\Cl)C(F)(F)F)C2(C)C)c(F)c1F` (stereo not given), for which the compound was classed as inactive.

For `N#CC(CCc1ccc(Cl)cc1)(Cn1cncn1)c1ccccc1` (stereo not given), the AC50 was 34.8 µM (active).

Regarding `CC(Oc1ccc(Cl)cc1Cl)C(=O)O` (stereo not given), the outcome was inactive.

Turning to `COC(=O)c1ccccc1C(=O)OC`, the compound was classed as inactive.

For `OC(c1ccc(Cl)cc1)(c1cncnc1)c1ccccc1Cl` (stereo not given), the concentration at half-maximal activity (AC50) was 71.8 µM (active).

In the case of `CS/C(C)=N/OC(=O)N(C)SN(C)C(=O)O/N=C(\C)SC`, the outcome was inactive.

With `CCc1nn(C)c(C(=O)NCc2ccc(C(C)(C)C)cc2)c1Cl`, the AC50 is 0.738 µM (active).

For `O=C(O)COc1nc(Cl)c(Cl)cc1Cl`, the result was inactive.

In the case of `CNC(=S)S`, the outcome was inactive.

On to `CCNc1nc(Cl)nc(NC(C)C)n1`, for which the compound was classed as inactive.

Take `COC(=O)N(OC)c1ccccc1COc1ccn(-c2ccc(Cl)cc2)n1`: the AC50 was 60.9 µM (active).

Regarding `CCOC(=O)C(Cl)Cc1cc(-n2nc(C)n(C(F)F)c2=O)c(F)cc1Cl` (stereo not given), the compound was classed as inactive.
